Values joined by “and” are separate entries in the source; they are usually repeats but may differ in a detail not shown here. Equal values may be shown once. Out of some 220,000 compounds screened, about 2,000 (0.91%) were called active. Another 2% or so got no clear call; they are omitted. A selection follows. Measured potencies and affinities stand elsewhere. Unmarked numbers belong to inactive results. No stated cut-off is given here; in the data, inconclusive means inhibition above about 80% without an active follow-up result; inactive means below that; test concentration not stated here.

The assay is described as follows: M. tuberculosis H37Rv growth inhibitors, H37Rv strain (AID 1626).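 Further: bacteria incubated seven days before Alamar blue readout; 0% = bacteria only wells and 100% = bacteria with antibiotic wells.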 As to conditions: hits give high values, concentration not given here.
With `CC12CN3CC(C)(CN(C1)C3c1cccnc1)C2=O` (stereo not drawn), the inhibition was -0.26%.
Under `O=C(NC(=S)NCCN1CCOCC1)c1ccccc1` stands -16.1%.
The value for `CCOC(=O)C1CCCN(C(=O)c2ccc([N+](=O)[O-])c(C)c2)C1` (stereo not drawn) was -2.07%.
The value for `CCOC(=O)C1CCCN(c2cc(NCCCO)c([N+](=O)[O-])c3nonc23)C1` (stereo not drawn) was 1.76%.
As to `Cc1n[nH]c(=O)n1-c1ccc(OCc2ccccc2)cc1`, the inhibition was -0.14%.
Turning to `Cc1cc(-c2nnc(SCC(=O)c3ccc(F)cc3)o2)no1`, the inhibition was 3.52%.
Take `Fc1ccccc1-c1nc(N2CCCCC2)c2ccccc2n1`: the inhibition was 7.2%.
The value for `c1ccc2c(N3CCCCCC3)nc(-c3ccncc3)nc2c1` was 37%; that for `c1ccc2c(N3CCOCC3)nc(-c3ccncc3)nc2c1` was -3.11%; that for `CCN1CCN(c2nc(-c3ccccn3)nc3ccccc23)CC1` was -2.25%.
`CN1CCN(c2nc(-c3ccccn3)nc3ccccc23)CC1`: the inhibition was 10.9%.
The value for `c1cncc(-c2nc(N3CCOCC3)c3ccccc3n2)c1` was -2.03%.
On to `CCn1cc(C(=O)N2CCN(c3ccc([N+](=O)[O-])cc3)CC2)c(=O)c2ccc(C)nc21`, for which the inhibition was 6.57%.
The value for `O=S(=O)(O)c1nc2ccccc2[nH]1` was -0.16%.
Under `Cc1cc(=O)[nH]c(N/N=C/c2cc(C)n(-c3ccccc3)c2C)n1` stands -2.65%.
In the case of `S=C(Nc1ccc(Cl)cc1)NC1CC2CCCC(C1)N2C1CC1` (stereo not drawn), the inhibition was -1.32%.
Under `Cc1ccc(-n2c(C(C)n3nc(C)c([N+](=O)[O-])c3C)n[nH]c2=S)cc1` (stereo not drawn) stands 3.01%; under `Cc1ccc(C(=O)CSC2=NC(N)=C(C#N)C3(CCCCC3)C2C(N)=O)cc1` (stereo not drawn), -12.2%.
On to `FC(F)(F)c1nnc2ccc(N3CCCC3)nn12`, for which the inhibition is -2.32%.
Under `Fc1c(F)c(C(F)(F)F)c(F)c(F)c1N1CCN(c2ccc3nnc(C(F)(F)F)n3n2)CC1` stands 8.98%; under `COc1ccc(NC(=O)COc2ncnc3ccccc23)cc1S(=O)(=O)N1CCOCC1`, -8.54%.
The value for `CCCc1[nH]n(-c2nc3ccccc3s2)c(=O)c1C=NCCCOC` was -3.55%; that for `Cc1cc(Nc2ccccc2)n(-c2ccc(Br)cc2)n1` was -7.48%; that for `Cc1cc(Nc2ccccc2)n(-c2ccccc2)n1` was 1.16%.
The value for `CNc1cc(C)nc(-n2nc(C)cc2C)n1` was 13%.
With `Cc1ccc(C)c(C(=O)Nc2cc(C)nn2-c2nc(C)cc(C)n2)c1`, the inhibition was 22%.
Under `CC(=O)Nc1cc(C)nn1-c1nc(C)cc(C)n1` stands 3.43%.
For `COc1ccc(Nc2cc(C)nc(N3CCOCC3)n2)cc1`, the inhibition was 10.4%.
The value for `O=C(c1ccc(Cl)nc1)N1CCN(S(=O)(=O)c2ccc(Cl)cc2)CC1` was 5.1%; that for `Cc1ccc(/C=C(/C#N)C(=O)NC(C)c2ccccc2)o1` (stereo not drawn) was 5.5%; that for `CCCC(c1nnnn1C(C)(C)CC)N1CCN(C2CCCC2)CC1` (stereo not drawn) was 3.73%.
Under `CC(=O)Nc1ccccc1C(=O)C(=O)Nc1ccc(C(=O)N2CCOCC2)cc1` stands -0.85%; under `Cc1ccc(C2C(C(=O)c3sc(C)nc3C)=C(O)C(=O)N2CCN(C)C)o1` (stereo not drawn), -6.12%; under `COc1ccc(S(=O)(=O)Nc2ccc(N3CCOCC3)cc2)cc1[N+](=O)[O-]`, -1.81%.
For the compound `COC(CNc1cc(=O)oc2ccccc12)OC`, the inhibition was 3.54%.
The value for `O=C(COC(=O)CC1CC2CCC1C2)Nc1c(F)cccc1F` (stereo not drawn) was -6.22%; that for `CCN(CC)CCNC(=O)c1ccc(NC(C)=O)cc1` was -2.03% and 6.46%.
Under `CCN(CC)CCNC(=O)C(=O)Nc1ccc(C(=O)OC)cc1` stands 0.58%.
The value for `CCOC(=O)c1ccc(NC(=S)NCc2cccnc2)cc1` was -9.64%.
In the case of `CCCCOC(=O)c1ccc(NC(=O)c2c(OC)cccc2OC)cc1`, the inhibition is -7.36%.
The value for `CCCCOC(=O)c1ccc(NC(=O)C(=O)NCc2ccco2)cc1` was 5.24%; that for `CCCCNc1ccc(C(=O)OCCN(C)C)cc1` was 5.64%; that for `CCCCOC(=O)c1ccc(NC(C)=O)cc1` was 58.3%.
Under `CCOC(=O)c1ccc(NC(=O)C(=O)NCCc2ccc(OC)cc2)cc1` stands 2.35%.
The value for `CCOc1cc(CNc2ccc(N(C)C)cc2)cc(Br)c1OCC(=O)NC(C)(C)C` was 13.9%; that for `O=C(Cn1nnc2ccccc21)OCc1ccccc1` was 3.11%; that for `CC(C(=O)Nc1ccc(C(=O)O)cc1)N1C(=O)c2ccccc2C1=O` (stereo not drawn) was 2.02%.
As to `CC1C(=O)NN=C1C(=O)N/N=C/c1ccco1` (stereo not drawn), the inhibition was 4.15%.
Under `N/C(CN1CCCC1=O)=N\OC(=O)c1ccccc1Cl` stands -4.21%; under `CC(C)(C)C(=O)Nc1ccc(N=Nc2ccccc2)cc1`, 1.74%; under `COc1ccc(C2=NOC(C)(c3nnc(-c4ccncc4)o3)C2)cc1` (stereo not drawn), 3.27%.
Under `O=C(c1csc2c1CCCC2)N1CCCCC1` stands -7.91%; under `Cc1ccc2c(c1)NC(=O)C(CC(=O)NCCCN1CCc3ccccc3C1)O2` (stereo not drawn), -7.1%.
Regarding `Cc1cc(=O)oc2cc(OC(=O)c3ccccc3)ccc12`, the inhibition is 70%.
Under `COCCOC(=O)c1c(C)oc2ccc(OC(=O)N(C)C)cc12` stands -0.97%.
The value for `COCCOC(=O)c1c(C)oc2ccc(OS(C)(=O)=O)cc12` was 10.4%; that for `COCCOC(=O)c1c(C)oc2ccc(OCc3ccccc3)cc12` was 0.54%.
Under `CC(=O)Oc1ccc2c(C)cc(=O)oc2c1` stands 74.8%.
For `COCCOC(=O)c1c(C)oc2ccc(OC(=O)c3c(OC)cccc3OC)cc12`, the inhibition is 9.56%.
For the compound `COc1ccccc1N(CC(=O)NCc1ccccc1)C(=O)CCC(=O)Nc1cc(C)ccn1`, the inhibition was -0.58%.
The value for `Clc1cccc(-c2nnc(-c3ccccc3)o2)c1` was 10.9%; that for `N#CCC(=O)Nc1ccc(C(=O)NCc2ccccn2)cc1` was -2.46%; that for `CCC(=O)c1cc(F)c(N2CCN(S(=O)(=O)c3ccc(C)cc3)CC2)cc1C` was 4.53%.

The term inhibition denotes the change of the read-out against control, counted positive when it falls.

(Values after PubChem BioAssay AID1626 (SRMLSC, 2009).)
